# Compound activity (PubChem BioAssay)
# Sampled rows, rich in hits. Any-hit rate of the full collection: about 2.7%.
# IDH1 R132H inh – inhibitors of human mutant IDH1 R132H; IDH1-R132H enzyme, NADPH consumption, diaphorase/resazurin fluorescence; Potency, µM (top dose mostly 76.6 µM), inactives show top-dose activity change, negative = inhibition, hits mostly inhibitors; 390,000 compounds, 0.093% hits; O75874; AID 602179; note: potency is the fitted concentration of half-maximal effect; % is set by controls: 0 for no effect and ±100 for the full control effect; nearly all actives have a fitted effect of over 65% in size
#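 IDH1-R132H (0.5 ug/mL dispensed) in pH 7.5 Tris buffer was preincubated 30 min with compound, then given a substrate mix of 0.016 mM NADPH and 2 mM alpha-KG for 80 min at room temperature; remaining NADPH was read by diaphorase/resazurin fluorescence.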
# Nrf2 ARE act – activates Nrf2 signaling. AREc32 ARE-luciferase reporter (MCF7-derived line), luminescence, 24 h. 410,000 compounds, 0.31% hits. Potency, µM (highest dose often 46.1 µM), inactives show top-dose activation, hits mostly activators. AID 624171; note: potency is the fitted concentration of half-maximal effect; % of control where 0% means no effect; nearly all actives have a fitted effect of over 65% in size
#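 AREc32 cells carrying an ARE-driven firefly luciferase reporter were seeded at 1000 cells/well in OPTI-MEM with 5% FBS, then exposed to compound for 24 hr at 37 deg C. Luminescence was read with Steady-Glo after 30 min at RT.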
# ALOX12 inh – ALOX12 (human) lipoxygenase inhibition; Potency, µM (titrated, usually from 108 µM), without a hit: at the top dose activity change, negative = inhibition, actives largely listed as inhibitors; AID 1671190; purified 12hLO, xylenol orange hydroperoxide absorbance; 580,000 compounds, 1.1% hits; note: potency is the fitted concentration of half-maximal effect; % is set by controls: 0 for no effect and ±100 for the full control effect
# Target sequence (P18054 whole entry, looked up): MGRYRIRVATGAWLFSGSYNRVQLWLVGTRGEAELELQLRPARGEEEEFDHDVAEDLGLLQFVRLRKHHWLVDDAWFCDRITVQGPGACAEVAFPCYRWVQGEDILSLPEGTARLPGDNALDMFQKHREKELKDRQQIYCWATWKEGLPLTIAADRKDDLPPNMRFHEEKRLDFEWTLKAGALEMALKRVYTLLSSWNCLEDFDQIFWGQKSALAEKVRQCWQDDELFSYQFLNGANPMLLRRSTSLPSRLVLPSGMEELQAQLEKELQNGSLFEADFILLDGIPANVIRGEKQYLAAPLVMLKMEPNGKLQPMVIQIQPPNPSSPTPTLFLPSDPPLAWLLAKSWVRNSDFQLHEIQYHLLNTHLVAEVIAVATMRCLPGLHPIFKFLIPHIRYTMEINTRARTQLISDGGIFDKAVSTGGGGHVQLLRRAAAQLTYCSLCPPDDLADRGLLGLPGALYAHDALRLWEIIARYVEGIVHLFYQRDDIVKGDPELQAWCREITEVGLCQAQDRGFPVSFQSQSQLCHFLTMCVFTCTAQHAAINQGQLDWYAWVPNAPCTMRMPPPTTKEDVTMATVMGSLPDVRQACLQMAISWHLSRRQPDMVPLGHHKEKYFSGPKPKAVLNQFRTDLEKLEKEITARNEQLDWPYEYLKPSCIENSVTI
#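 Purified human 12hLO (150 nM final) in 25 mM Hepes, 0.01% Triton X-100, pH 7.0 was preincubated 15 min at room temperature with compound. Then 40 uM arachidonic acid was added, 30 min. Hydroperoxide was read by Fe-XO absorbance ratio 573/405 nm.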
# Nrf2 inh – inhibitors of Nrf2 signaling; AID 504444; Potency, µM (doses to about 46 µM), inactives show top-dose activity change, negative = inhibition, usual class: inhibitors; A549 ARE-Fluc reporter, luciferase luminescence, 18-24 h; 360,000 compounds, 2.1% hits; note: potency is the fitted concentration of half-maximal effect; % is set by controls: 0 for no effect and ±100 for the full control effect; nearly all actives have a fitted effect of over 60% in size
#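 Reporter: ARE-Fluc in A549. Exposure: 18-24 h, 37 °C, 5% CO2, 5% FBS OPTI-MEM. Readouts: fluorescent cytotoxicity (CellTiter-Fluor), then luminescent Nrf2 signal after BugLite.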
# A549 viability – counter-screen for Nrf2 inhibitors: cytotoxicity in A549 cells. A549 ARE-Fluc cells, CellTiter-Fluor viability, 18-24 h. Potency, µM (titrated, usually from 46 µM), for inactives: at the highest dose activity change, negative = cytotoxicity, actives largely listed as inhibitors. 390,000 compounds, 0.16% hits; note: potency is the fitted concentration of half-maximal effect; % is set by controls: 0 for no effect and ±100 for the full control effect
#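 A549 ARE_Fluc cells in 5% FBS OPTI-MEM were exposed to compounds in concentration-response for 18-24 h at 37 deg C. Viability was read by CellTiter-Fluor fluorescence (Ex 405/Em 525) after 30 min, before the luciferase read.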
# LDHA block – blocks human lactate dehydrogenase A | P00338 | purified LDHA, NADH/diaphorase-resazurin fluorescence; stronger effect = lower value | activity change, % (values are at about 110 or 230 µM) | 480,000 compounds, 0.15% hits; in the data active = activity change below about -30%; inconclusive = mostly about -25% to -30%;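 note: plate controls were DMSO wells for no effect and wells without enzyme for full effect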
#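 Enzyme activity of human lactate dehydrogenase 5 (2 nM; 0.06 mM NADH, 0.2 mM pyruvate, 5 min, RT) is measured via a resazurin/diaphorase fluorescence readout of residual NADH.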
# Starred values were filed as active, the others as inactive; ? = inconclusive; . = not tested or not shown; ! = a repeat was not active; [ ] = dose if it differs, or a comment. Unless noted, calls come from the whole dose curve; as a rule, active = well fitted curve in the direction sought with a large enough effect; inconclusive = small, poorly fitted or top-dose-only effect, or another doubt; inactive = no such curve, though single readings can be large; an effect the other way counts as inactive or inconclusive.
SMILES,IDH1 R132H inh,Nrf2 ARE act,ALOX12 inh,Nrf2 inh,A549 viability,LDHA block
Clc1cc(Cl)cc(Nc2ncnc(-n3cccc3)n2)c1,6%,2µM*,294%,-11%,2%,-1
O=c1[nH]nc(CNc2cccc(C(F)(F)F)c2)c2ccccc12,-1%,3%,-6%,13µM*,0%,-2
O=S1(=O)CC=C(CBr)C1,.,.,?,.,.,-5
Cc1csc2c(N3CCN(C(=O)Nc4ccc(OC(F)(F)F)cc4)CC3)ncnc12,4%,0%,?,21µM*,-19%,-7
Cc1ccc(C)c(OCCn2cc(C(=O)O)c3ccccc32)c1,33µM*,0%,13%,-12%,-8%,-12
Cc1ccc(C(C)C)c(OCC(=O)Nc2cc(-c3nc4ccccc4[nH]3)ccc2C)c1,.,0%,-13%,6.5µM*,9.2µM*,-3
Cc1cccc(C)c1NS(=O)(=O)c1ccc(S(=O)(=O)N2CCCC2)cc1,.,.,-6%,.,.,-3
COc1cc(C(O)P(=O)(OC2CCCCC2)c2ccc(N(C)C)cc2)cc(OC)c1OC (centres undefined),-2%,-1%,-21%,0%,1%,-4
CCOC(=O)CSc1ccc2nnc(-c3cccnc3)n2n1,8%,-1%,32µM*,18%,-15%,-2
COC(=O)c1cccc(-n2sc3ccccc3c2=O)c1,-23%,23%,1.3µM*,13%,2%,?
COc1ccc(CN2CCN(Cc3ccc(Br)cc3)CC2)c(OC)c1OC,5%,3%,?,?,12%,-30*
CCN(CC)c1ccc(SS(=O)(=O)O)cc1,3%,4%,25µM*!,-16%,15%,1
COc1ccc(C2CC(=O)N3CN(c4ccc(C)c(Cl)c4)CSC3=C2C#N)cc1 (centres undefined),13%,4%,4µM*,20%,5%,1
CC(C(=O)c1ccc(-c2ccccc2)cc1)[n+]1ccccc1 (centres undefined),-5%,2%,94%[57.4 µM],7.3µM*,?,-6
Cc1cccc(OCc2nnc3sc(-c4ccccc4)nn23)c1,.,.,-26%,.,.,18
O=C(NCC1CC1)c1cccc(OC2CN(Cc3ccc(F)cc3F)C2)c1,.,.,25µM*,.,.,.
CN(C)c1ccc(/C=C/c2cccc[n+]2[O-])cc1,10%,0%,0%,10%,-6%,-3
CN(C)CC1CCC/C(=C\c2ccc(OC(=O)c3ccc(Cl)cc3)cc2)C1=O (centres undefined),3%,-1%,25µM*,?,?,1
O=C(CCc1cccc(F)c1)N1CCN(Cc2ccccc2)CC(O)C1 (centres undefined),.,.,15%,.,.,.
O=C(CSc1nccn1Cc1ccc2c(c1)OCO2)NCc1ccc2c(c1)OCO2,.,.,-6%,.,.,5
Cc1cc(C)n2nc(C(=O)OCC(=O)c3ccccc3Cl)nc2n1,3%,3%,-14%,2%,2%,-2
C=CCn1c(SCCOc2ccc(OC)cc2)nnc1C(C)NC(=O)Cc1ccc(OC)cc1 (centres undefined),1%,1%,1%,23µM*,-12%,-6
Cc1cc(Cl)c(Cl)cc1S(=O)(=O)N(C)C,.,.,-22%,.,.,4
CN1/C(=C\C(=O)c2cccnc2)C(C)(C)c2ccccc21,4%,4%,-30%,?,-14%,-1
C[C@@H](NC(=O)/C(C#N)=C/c1ccc(O)c(O)c1)c1ccccc1,-11%,8%,?,4%,-26%,-10
O=C(OCC(=O)N1CCN(C(=O)c2ccco2)CC1)c1cc(-c2ccco2)nc2ccccc12,2%,9%,4.5µM*,-20%,-2%,-5
Cc1cc(N2CCC(C(=O)N3CCN(c4cccc(C)c4C)CC3)CC2)n2ncnc2n1,0%,0%,15%,15µM*,11%[1.84 µM],-3
